# Where “and” joins values, the source holds several entries; their conditions need not be identical. Equal values may be shown once. Results filed as inconclusive are left out. Calls of active or inactive are those of the source. Rule for the calls, unless noted: active = hit-call score of the fitted dose curve at least 0.9, where 1 is the maximum; inconclusive = response in the unintended direction; inactive = score below 0.9.
# Biological target: human Vitamin D Receptor (VDR), VDR (gene 7421) (UniProt P11473)
# Sequence (P11473 whole entry, looked up): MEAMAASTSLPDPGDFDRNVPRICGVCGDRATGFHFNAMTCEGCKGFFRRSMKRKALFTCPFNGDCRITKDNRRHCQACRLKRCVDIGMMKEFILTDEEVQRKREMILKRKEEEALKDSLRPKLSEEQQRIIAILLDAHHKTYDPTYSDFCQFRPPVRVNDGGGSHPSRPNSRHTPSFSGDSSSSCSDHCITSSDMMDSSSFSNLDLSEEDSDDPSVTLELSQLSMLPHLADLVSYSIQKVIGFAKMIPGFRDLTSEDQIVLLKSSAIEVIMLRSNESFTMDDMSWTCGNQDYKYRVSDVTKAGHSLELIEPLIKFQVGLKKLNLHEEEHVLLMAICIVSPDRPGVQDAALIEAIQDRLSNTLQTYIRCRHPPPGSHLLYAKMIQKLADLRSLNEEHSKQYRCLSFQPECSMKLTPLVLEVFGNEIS
# Test: ATG_VDR_TRANS: Attagene TRANS-FACTORIAL HepG2 Assay for human Vitamin D Receptor (VDR) (AID 2283022)
# Conditions: not given
# Summary of the method: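 Multiplexed TRANS reporter in HepG2; 24 h treatment; reporter mRNA by RT-PCR plus capillary electrophoresis; upregulation scored relative to DMSO.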
row,Structure (SMILES),outcome
1,CC(C)CC=C(C=O)c1ccccc1,inactive
2,O=C(c1ccccc1)c1ccc(Cl)cc1,inactive
3,C[Si](C)O[Si](C)C,inactive
4,CC(O)C#CC(C)O (stereo not given),inactive
5,CCN=c1cc2oc3cc(NCC)c(C)cc3c(-c3ccccc3C(=O)OCC)c-2cc1C,inactive
6,Cc1cccc(C)n1,inactive
7,CCOCOCC,inactive
8,O=S(=O)(O)c1ccc(Cl)cc1,inactive
9,C=C(C)CCCC,inactive
10,Brc1ccccn1,inactive
11,N#Cc1ccccc1O,inactive
12,O=C1C=CC(=O)N1c1ccccc1,inactive
13,CCCCCCCCCCCCC[N+](C)(C)Cc1ccccc1,inactive
14,CC(C)(C)c1cc(CCC(=O)OCC(COC(=O)CCc2cc(C(C)(C)C)c(O)c(C(C)(C)C)c2)(COC(=O)CCc2cc(C(C)(C)C)c(O)c(C(C)(C)C)c2)COC(=O)CCc2cc(C(C)(C)C)c(O)c(C(C)(C)C)c2)cc(C(C)(C)C)c1O,inactive
15,CCCCCCCCCCCCCC[P+](CCCC)(CCCC)CCCC,inactive
16,OCCCCl,inactive
17,CC1=CCC2C(=O)OC(=O)C2C1 (stereo not given),inactive
18,CC(C)(C)c1cc(Cc2cc(C(C)(C)C)c(O)c(C(C)(C)C)c2)cc(C(C)(C)C)c1O,inactive
19,CC(C)=CCCC(C)O (stereo not given),inactive
20,CC(C)(C)C(=O)C1C(=O)c2ccccc2C1=O,inactive
21,CCCCOC(=O)[C@H](C)O,inactive
22,CCCCC(CC)COC(=O)c1ccc(N(C)C)cc1 (stereo not given),inactive
23,COCCOCCC[Si](C)(O[Si](C)(C)C)O[Si](C)(C)C,inactive
24,CCCCCCCCn1sc(Cl)c(Cl)c1=O,inactive
25,CCCC(=O)OCC(COC(=O)CCC)OC(=O)CCC,inactive

# Read-out: not listed separately
# Test: BSK_3C_SRB: Viability Assessment in the BioMAP Diversity Plus: 3C Assay (AID 2283023; active = hit-call score of the fitted dose curve at least 0.9, where 1 is the maximum; inactive = score below 0.9;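 note: cells read 24 h after compound dosing; fitted both ways against DMSO so a hit may be signal rise or drop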)
# Conditions: primary human endothelial cells (HUVEC)
# Summary of the method: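 Overt cytotoxicity is gauged in parallel confluent HUVEC cultures by SRB total-protein staining at the time of biomarker measurement, 24 h after dosing. Gain or loss of signal is fitted versus DMSO.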
Structure (SMILES),AC50,outcome
O=S(=O)(Cl)C(F)(F)C(F)(F)C(F)(F)C(F)(F)C(F)(F)C(F)(F)C(F)(F)C(F)(F)F,49.3 µM (active) and 55.6 µM (active),
C=C(C)C(=O)OCC(F)(F)C(F)(F)C(F)(F)C(F)F,,inactive
NC(=O)C(F)(F)C(F)(F)C(F)(F)C(F)(F)C(F)(F)C(F)(F)C(F)(F)F,,inactive
NC(=O)C(F)(F)C(F)(F)C(F)(F)C(F)F,,inactive
CCOC(C=C(C)CCC=C(C)C)OCC,31.2 µM (active),

# Read-out: Matrix Metallopeptidase 1 (MMP1), MMP1 (gene 4312)
# Test: BSK_BE3C_MMP1: BioMAP Diversity Plus: BE3C Assay for Matrix Metallopeptidase 1 (MMP1) Biomarker Activity (AID 2283024; active = hit-call score of the fitted dose curve at least 0.9, where 1 is the maximum; inactive = score below 0.9)
# Conditions: primary human bronchial epithelial cells; actives raise or lower the signal
# Summary of the method: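 Dose cells, wait 24 h, run MMP1 ELISA; cells are human bronchial epithelial primaries. Both increases and decreases relative to DMSO counted.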
Structure (SMILES),AC50,outcome
O=S(=O)(Cl)C(F)(F)C(F)(F)C(F)(F)C(F)(F)C(F)(F)C(F)(F)C(F)(F)C(F)(F)F,7.12 µM (active) and 7.23 µM (active),
C=C(C)C(=O)OCC(F)(F)C(F)(F)C(F)(F)C(F)F,,inactive
NC(=O)C(F)(F)C(F)(F)C(F)(F)C(F)(F)C(F)(F)C(F)(F)C(F)(F)F,,inactive
NC(=O)C(F)(F)C(F)(F)C(F)(F)C(F)F,,inactive
CCOC(C=C(C)CCC=C(C)C)OCC,,inactive
